FAS TE block: inhibitors of human fatty acid synthase thioesterase domain | inhibition, % at 15 µM | recombinant FAS-TE, OMFH fluorogenic substrate, fluorescence endpoint | P49327 | 360,000 compounds, 0.67% hits | AID 602261;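 active means compounds whose normalised, plate-corrected inhibition of enzyme fluorescence in the single-dose primary screen is 50% or more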
NR3A LBD binder: modulators (binders) of human NR3A ligand-binding domain | Tm shift relative to glycine control, % at 25 µM | NR3A LBD differential scanning fluorimetry, Tm shift; 0% = protein alone, 100% = glycine-bound protein | 340,000 compounds, 2.5% hits;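 active means melting temperature shift of at least 10% of the positive control shift, at one fixed dose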
MPTP inh: inhibitors of mitochondrial permeability transition pore | isolated mouse mitochondria, Ca2+ swelling absorbance, 30 min | 360,000 compounds, 1.4% hits | inhibition, % at 10 µM;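 active means inhibition of 50% or more, scaled per plate between neutral and stimulator controls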
Myeloid diff MLP: promotes myeloid progenitor differentiation | ER-HoxA9 myeloid progenitors, lysozyme-GFP differentiation, flow cytometry | calls only at 10 µM | 360,000 compounds, 1% hits | AID 624256;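 active means normalized GFP-positive differentiation at or above the plate's own cutoff, the solvent-only control mean plus 3 SD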;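 further: cells exposed to compound for four days before flow analysis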
rCAG binder: r(CAG) repeat RNA binding; TO-PRO-1 dye displacement fluorescence; inhibition, % at 3 µM; 370,000 compounds, 1.3% hits;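 active means inhibition above the plate cutoff, the mean of all test compounds on that plate plus 3 SD, cut at about 35% in these data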;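 further: higher means more dye released from RNA so lower well fluorescence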
rCAG binder conf: r(CAG) RNA repeat binding, confirmation. inhibition, % at 3 µM. TO-PRO-1 dye displacement fluorescence. 4,300 compounds, 70% hits. shares compounds with rCAG binder;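 active means inhibition above a per-plate cutoff, the mean inhibition of sample wells plus 3 SD, cut at about 35% in these data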;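 further: loss of TO-PRO-1 fluorescence as compound displaces dye from 1x1 AA loop RNA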
DNA CAG counter: counter-screen for rCAG RNA binders: DNA CAG dye complex inhibitors | shares compounds with rCAG binder | d(CAG) DNA oligo TO-PRO-1 dye displacement, fluorescence | inhibition, % at 3 µM | 4,300 compounds, 94% hits | AID 652068;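 active means inhibition above its plate's cutoff, the mean test-well inhibition plus 3 SD, cut at about 4.8% in these data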;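 further: hits displace the dye from DNA and so lower well fluorescence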
Each line names hits and unclear results; the compound was inactive in the other large screens (follow-up assays come after a bar, where shown). Shown are actives, neighbours in structure and some others; about 5.7% of the full set was active somewhere.

Oc1ccccc1/C=N/Nc1nccnc1Cl	Myeloid diff MLP inconclusive
Cc1cc(=O)oc2c3c(cc(OCC(=O)N[C@@H](Cc4ccccc4)C(=O)O)c12)OC(C)(C)CC3	none
COc1ccc(C(=O)NNC(=O)C(=O)/C=C(\O)c2ccc(C)cc2)cc1	rCAG binder 47.1 | rCAG binder conf inactive | DNA CAG counter 10.8
O=C(Nc1nccs1)c1cc(-c2ccco2)nc2ccccc12	rCAG binder 38 | rCAG binder conf inactive | DNA CAG counter 17
CCc1cccc(OCC(=O)Nc2ccc(S(=O)(=O)Nc3onc(C)c3C)cc2)c1	rCAG binder 37 | rCAG binder conf inactive | DNA CAG counter 7.1
CC(/C=C1\SC(=S)N(NS(=O)(=O)c2ccccc2)C1=O)=C\c1ccccc1	rCAG binder 74 | rCAG binder conf 87 | DNA CAG counter 54
COc1ccc(C(C(=O)Nc2c(C)cccc2C)n2c(=O)c(-c3ccco3)nc3ccccc32)cc1 (configuration not stated)	rCAG binder 38.0 (no result: FAS TE block, NR3A LBD binder) | rCAG binder conf inactive | DNA CAG counter 10.4
Cc1ccccc1OCC(=O)N/N=C/c1sc(=O)n(Cc2cccc(C(=O)O)c2)c1Cl	rCAG binder 46 | rCAG binder conf 40 | DNA CAG counter 11
Cc1c(OC(C(=O)O)c2ccccc2)ccc2c1oc(=O)c1ccccc12 (configuration not stated)	rCAG binder 36 | rCAG binder conf 48 | DNA CAG counter 14
O=C(Nc1scc(-c2ccccc2)c1C(=O)O)c1ccc(F)cc1	rCAG binder 36 | rCAG binder conf inactive | DNA CAG counter 5.0
O=C(O)CCCN1C(=O)/C(=C/c2cn(-c3ccccc3)nc2-c2cccs2)SC1=S	rCAG binder 64 | rCAG binder conf 82 | DNA CAG counter 44
CC(=O)NS(=O)(=O)c1ccc(NC(=O)[C@@H]2CCCN2S(=O)(=O)c2ccc(Cl)cc2)cc1	none
CSc1sc(C(=O)NN)c2c1C(O)CCC2 (configuration not stated)	none
Cc1ccc(S(=O)(=O)N2C[C@]3(O)C[C@@H]4C(=O)N(c5ccccc5)C(=O)[C@@H]4C[C@]3(OC(=O)Nc3c(C)noc3C)C2)cc1	none (no result: NR3A LBD binder)
O=C(N/N=C/c1ccc(O)c([N+](=O)[O-])c1)C(O)(c1ccccc1)c1ccccc1	none
O=C(NN=Cc1ccco1)c1cccnc1	none (no result: FAS TE block, NR3A LBD binder, MPTP inh, Myeloid diff MLP)
Cc1ccc(CC(=O)Nc2cc([N+](=O)[O-])ccc2F)cc1	none
O=C(N/N=C/c1ccc(F)cc1)c1cc(-c2ccco2)nc2ccccc12	rCAG binder 45 | rCAG binder conf 47 | DNA CAG counter 30
CC(C)(C)S(=O)(=O)N1Cc2cc(CO)ccc2[C@@H]1CCO	none (no result: FAS TE block, NR3A LBD binder, MPTP inh, Myeloid diff MLP)
NC(=O)c1ccc[n+]([C@H]2O[C@@H](COP(=O)([O-])OP(=O)(O)OC[C@H]3O[C@@H](n4cnc5c(N)ncnc54)[C@H](O)[C@@H]3O)[C@H](O)[C@@H]2O)c1	none (no result: rCAG binder)
O=C(O)CN1C(=O)/C(=C\c2cc(Br)ccc2OCc2ccc(Cl)cc2)SC1=S	rCAG binder 87.7 | rCAG binder conf 93.9 | DNA CAG counter 73.9
O=C(O)CC(NC(=O)C1c2ccccc2Oc2ccccc21)c1ccc(OC2CCCC2)cc1 (configuration not stated)	rCAG binder 50.5 | rCAG binder conf 48.4 | DNA CAG counter 12.1
COc1cccc(C=C2Cc3ccccc3C2=O)c1	none (no result: NR3A LBD binder)
COc1ccccc1CCC[C@@H](CCS(=O)(=O)C(C)C)CC1CCCCC1	none (no result: FAS TE block, NR3A LBD binder, MPTP inh, Myeloid diff MLP)
CCOc1ccccc1CN1CCN(C/C=C/c2ccc(OC)cc2)CC1CCO (configuration not stated)	none
CC(=O)c1ccc(N2CCN(c3ccc(S(=O)(=O)NCCN(C)C)cc3[N+](=O)[O-])CC2)cc1	none
CC(C)(C)C1CCc2c(sc(NC(=O)C3CC=CCC3C(=O)O)c2C#N)C1 (configuration not stated)	rCAG binder 80.4 | rCAG binder conf 72.2 | DNA CAG counter 36.3
O=C(O)c1ccc(S(=O)(=O)N(Cc2cccs2)CC2CCCO2)cc1 (configuration not stated)	none
O=C(C1=NN[C@@H]2C(=O)N(c3cccc(C(F)(F)F)c3)C(=O)[C@H]12)C(c1ccccc1)c1ccccc1	NR3A LBD binder 16, rCAG binder 55 | rCAG binder conf inactive | DNA CAG counter 8.9
CN(CC(=O)Nc1cccc(F)c1)C(=O)c1ccc(S(=O)(=O)N2CCCC2)cc1	none
CC1CCCCC1NC(=O)COC(=O)c1c2c(nc3ccccc13)/C(=C/c1ccco1)CC2 (configuration not stated)	rCAG binder 53.0 | rCAG binder conf 51.2 | DNA CAG counter 28.5
Cc1ccc(-n2c(SCC(=O)Nc3ccc(S(=O)(=O)Nc4nccs4)cc3)nnc2-c2cccs2)cc1	rCAG binder 71.2 (no result: FAS TE block, NR3A LBD binder, MPTP inh, Myeloid diff MLP) | rCAG binder conf 67.2 | DNA CAG counter 24.6
CC1CCc2sc(NC(=O)C3CC(Cl)=CCC3C(=O)O)c(C#N)c2C1 (configuration not stated)	rCAG binder 49.0 | rCAG binder conf 42.1 | DNA CAG counter 12.6
Cc1ccccc1Cn1cc(COC(=O)NCC(C)C)nn1	none (no result: FAS TE block, NR3A LBD binder, MPTP inh, Myeloid diff MLP)
c1coc(-c2nc(N=C3N=c4ccccc4=N3)[nH]c2-c2ccco2)c1	rCAG binder 39 (no result: NR3A LBD binder) | rCAG binder conf inactive | DNA CAG counter 19
O=C(NCc1cccnc1)c1ccc(COc2ccccc2Br)cc1	none
O=S(=O)(O)c1cc(Cl)cc(N=Nc2ccc(O)cc2O)c1O	rCAG binder 91 | rCAG binder conf 67 | DNA CAG counter 31
O=C(N[C@H](C(=O)N1CCC[C@H]1C(=O)NCCc1ccccc1Cl)C1CCCCC1)c1ccc(Cl)c(Cl)c1	none (no result: FAS TE block, NR3A LBD binder, MPTP inh, Myeloid diff MLP)
Cc1ccc(C)c(N2C(=N)S/C(=C\c3ccc(-c4ccccc4C(=O)O)o3)C2=O)c1	rCAG binder 45 | rCAG binder conf 39 | DNA CAG counter 10
COc1cc2nc(NC(=O)c3ccccc3)[nH]c(=O)c2cc1OC	none
CC(O)c1cccc(NC(=O)CCC(=O)O)c1 (configuration not stated)	none
CCOC(=O)c1c(/N=C/c2ccc(OC)cc2O)sc2c1CCN(C)C2	none
Cc1ccc2nc(-c3cccc(Br)c3)c(Cc3ccccc3C(F)(F)F)n2c1	rCAG binder 35.5 (no result: NR3A LBD binder) | rCAG binder conf inactive | DNA CAG counter 4.8
O=[N+]([O-])c1cc([N+](=O)[O-])c(Oc2cccc(Cl)c2Cl)cc1NN1CCCCC1	none
Cc1cccc(S(=O)(=O)NC(=O)C2(C)CCN2C(=O)Cc2ccc(-c3ccccc3)cc2)c1 (configuration not stated)	rCAG binder 53 (no result: NR3A LBD binder) | rCAG binder conf 49 | DNA CAG counter 15
Cc1ccc(F)c(S(=O)(=O)NC(=O)C2(C)CCN2C(=O)C2(c3ccc(Cl)cc3)CCC2)c1 (configuration not stated)	rCAG binder 36.1 (no result: NR3A LBD binder) | rCAG binder conf 62.6 | DNA CAG counter 24.1
COc1ccc(C(=O)N/N=C\C(C)=C\c2ccccc2)cc1OC	none
